Bioassay records deposited in PubChem by Broad Institute.
A selection: hits, their analogues and other compounds. The true share with any hit is near 2.2%.
Shn3 inh set2 – Schnurri-3 reporter inhibition in Clone20 osteoblasts; Clone20 osteoblast Shn3 3'UTR firefly luciferase, 24 h; inhibition, % at 12.5 µM; actives 0.52% (n = 360,000); AID 588674;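 active = mean inhibition of at least 75% with every replicate also reaching 75%; inconclusive = mean inhibition at least 75% but some replicate below; inactive = mean inhibition below 75%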;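 note: 0% = median of neutral control wells and 100% = pilot-screen positive control compound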
EBV LMP1 NFkB – reduces LMP1-driven NF-kappaB luciferase signal | LMP1-induced NF-kappaB luciferase reporter cells, luminescence | actives 0.69% (n = 350,000) | AID 504558 | inhibition, % at 12.5 µM; in the data active = inhibition above about 41%; inconclusive = no clear call, values can overlap the other calls;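 note: 0% = neutral control wells and 100% = reference inhibitor control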
LGR2 inh – Drosophila LGR2 receptor signaling inhibition | HEK293 LGR2, CRE-luciferase, bursicon-stimulated, 4 h | inhibition, % at 9.99 µM | actives 0.35% (n = 380,000) | AID 720647;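 active = drop in luminescence signal, shown as inhibition above about 50% in the replicate tests, limit read from the data, passing the limit was not always enough; inconclusive = probably only some replicates passing the limit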;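 note: agonist challenge used bursicon conditioned medium at about half maximal strength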
MITF TRPM1 inh – reduces MITF-dependent TRPM1 promoter luciferase signal; SK-MEL-5 TRPM1 promoter luciferase, 24 h; inhibition, % at 12.5 µM; actives 0.83% (n = 330,000); AID 488899;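 active = mean inhibition across replicates of 60% or more, whatever share of single replicates reaches that level; inconclusive = some that reach 60%, reason not given; inactive = mean inhibition across replicates below 60%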
PAX8 inh HTS – PAX8 transcriptional activity inhibition; AID 652154; inhibition, % at 12.6 µM; RMG-I TPO-luciferase reporter, SteadyGlo, 24 h; actives 1.2% (n = 360,000);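 active = mean replicate inhibition at least 60% with every replicate also reaching 60%; inconclusive = only one of the two criteria is met; inactive = mean below 60% and not all replicates reaching 60%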;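 note: luciferase light reporting Pax8 driven TPO promoter activity; plate controls were median of neutral control wells for no effect and mitoxantrone controls for full effect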
EWS-Fli block – EWS/Fli transcriptional activity inhibition | AID 651661 | A673 NR0B1-luciferase reporter, viability-normalised | inhibition, % at 12.6 µM | actives 0.67% (n = 350,000);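 active = mean inhibition of at least 50% after viability correction, with every replicate also passing that limit; inconclusive = mean reaches 50% but only one of two replicates passes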;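 note: firefly luciferase signal divided by Alamar Blue viability fluorescence both relative to DMSO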
An asterisk follows results filed as active; ? = inconclusive; nt = no result given; ! = a repeat was not active.

SMILES | Shn3 inh set2 | EBV LMP1 NFkB | LGR2 inh | MITF TRPM1 inh | PAX8 inh HTS | EWS-Fli block
COc1ccccc1NC(=O)C(=O)Nc1ccc2c(c1)N(C(=O)C1CC1)CCC2 | -42 | -12 | -10 | -1 | 79* | -26
Cc1nc2ccccn2c1C(=O)N=Nc1c(O)n(CCC(C)C)c2ccccc12 | 86* | 36 | 7 | 57 | 6 | nt
COC(=O)C1=C(C)N(Cc2ccccc2)C(=NCC(C)C)N[C@H]1c1cccc(C(F)(F)F)c1 | 7 | -4 | nt | 96* | nt | nt
O=C(c1ccccc1)C(CCC(CN1CCOCC1)C(=O)c1ccccc1)CN1CCOCC1 (configuration not stated) | 97* | 50* | nt | 75* | nt | nt
CCc1ccc(S(=O)(=O)/N=C2\C=C(Nc3ccc(C(=O)O)cc3)C(=O)c3ccccc32)cc1 | -14 | 0 | 103* | 16 | 93* | 19
Cc1cccc(Cn2c(Cc3ccccc3)nc3ccccc32)c1 | 5 | 8 | -3 | -3 | 69* | 11
C[C@@H]1CN([C@@H](C)CO)S(=O)(=O)c2ccc(C#CC3CCCCC3)cc2O[C@H]1CN(C)Cc1cccnc1 | nt | nt | -17 | nt | nt | 20
C[C@@H]1CN([C@@H](C)CO)C(=O)c2c(c3ccccc3n2C)-c2ccccc2CO[C@@H]1CN(C)C(=O)[C@H]1CCCN1C | nt | nt | 3 | nt | -13 | 1
O=C(C[C@H]1CC[C@@H]2[C@H](COC[C@H](O)CN2S(=O)(=O)c2ccc(F)cc2)O1)N[C@H]1CCN(Cc2ccccc2)C1 | nt | nt | 0 | nt | 9 | -12
COc1cccc(O)c1CN1CCC(C(=O)Nc2ccc(Oc3cccnc3)cc2)CC1 | 29 | 1 | 16 | 18 | 21 | 27
C[C@H](CO)N1C[C@H](C)[C@H](CN(C)Cc2ccccc2)OCCCC[C@H](C)Oc2ccc(NC(=O)CCCN(C)C)cc2C1=O | nt | nt | 12 | nt | -3 | 2
CCOc1ccc2c(c1)c(N=Nc1cccc(C(=O)O)c1)c(O)n2C | -68 | -27 | -78 | -34 | -129 | nt
O=c1c(Cl)c2oc3ccccc3nc-2c2ccccc12 | 8 | -13 | nt | 63* | nt | nt
C[C@@H]1CN([C@@H](C)CO)C(=O)CCCn2nncc2CO[C@H]1CN(C)C(=O)Nc1ccc(-c2cccs2)cc1 | -19 | -1 | -11 | nt | 84* | -1
CNC[C@@H]1Oc2ccc(NC(=O)Nc3ccc4c(c3)OCO4)cc2C(=O)N([C@@H](C)CO)C[C@H]1C | nt | nt | -5 | nt | -36 | -4
O=C1C(NS(=O)(=O)c2cccs2)=C(N2CCOCC2)C(=O)c2ccccc21 | 5 | -2 | 16 | 24 | 5 | -6
COc1cc(OC)c2c(-c3cccc(-c4ccc(C#N)cc4)c3)cc(=O)oc2c1 | 10 | 17 | 4 | 29 | -25 | 56*
CC[C@H]1OC(=O)[C@H](C)[C@@H](O[C@H]2C[C@@](C)(OC)[C@@H](O)[C@H](C)O2)[C@H](C)[C@@H](O[C@@H]2O[C@H](C)C[C@H](N(C)C)[C@H]2O)[C@](C)(O)C[C@@H](C)C(=NOCOCCOC)[C@H](C)[C@@H](O)[C@]1(C)O | 4 | 54* | 11 | 6 | 18 | -1
COc1cc(OC)cc(-c2cc3ccc(OC)cc3cn2)c1 | -66 | -23 | 0 | -64 | -2 | 16
CC1CN(CC(O)COC(c2ccccc2)c2ccccc2)CC(C)O1 (configuration not stated) | 8 | 1 | nt | 3 | 120* | 10
Cc1nc(SCC(=O)c2cccc([N+](=O)[O-])c2)n[nH]1 | 9 | 55* | nt | 5 | nt | nt
COc1ccccc1C#Cc1ccc([C@H]2[C@H](C#N)N(C(=O)C3CCC3)[C@H]2CO)cc1 | nt | nt | 42 | nt | 106* | -6
Cc1noc(C)c1NC(=O)N(C)C[C@H]1Oc2c(NC(=O)NC(C)C)cccc2C(=O)N([C@H](C)CO)C[C@H]1C | nt | nt | 14 | nt | nt | 2
Cc1cccc(C(=O)Nc2ccc(C(=O)/C=C/c3cccnc3)cc2)c1 | 97* | 27 | -26 | 27 | -53 | nt
Cc1cccc(C(=O)Nc2ccc(C(=O)/C=C/c3ccncc3)cc2)c1 | 85 | 38 | -4 | 55 | 23 | 71*
SMILES | Shn3 inh set2 | EBV LMP1 NFkB | LGR2 inh | MITF TRPM1 inh | PAX8 inh HTS | EWS-Fli block
CSc1ccccc1OCc1cc(C(=O)N2CCCC(C)C2)no1 (configuration not stated) | 2 | -30 | -58 | -159 | -232 | -77
CN1CCN(c2ccccc2NC(=O)c2ccc([N+](=O)[O-])o2)CC1 | 14 | -7 | nt | 79* | nt | nt
CN1CCN(CCCN2c3ccccc3Sc3ccc(Cl)cc32)CC1 | -29 | -1 | nt | -14 | 5 | -2
C[C@H](CO)N1C[C@H](C)[C@@H](CN(C)Cc2ccc(C(=O)Nc3ccccc3N)cc2)Oc2ccc(NS(=O)(=O)c3ccccc3)cc2C1=O | nt | nt | -10 | nt | -7 | 7
COC(=O)C1=C(C)N(Cc2ccc(C(F)(F)F)cc2)C(=NCc2ccc(C(F)(F)F)cc2)NC1c1ccccc1 (configuration not stated) | nt | nt | -3 | nt | 40 | 40
CC(=O)N(C)C[C@@H]1Oc2cc(C#Cc3ccccn3)ccc2S(=O)(=O)N([C@@H](C)CO)C[C@H]1C | nt | nt | -5 | nt | nt | -15
CN(C(=O)COC(=O)C1CCN(S(=O)(=O)c2ccc(Cl)cc2)CC1)C1CCS(=O)(=O)C1 (configuration not stated) | -2 | -6 | -15 | -2 | 6 | 8
Cc1noc(C)c1NC(=O)N(C)C[C@H]1Oc2ncc(/C=C/c3ccccc3)cc2C(=O)N([C@H](C)CO)C[C@@H]1C | nt | nt | 11 | nt | -5 | -9
CCc1ccc2nc(N(CCCN(C)C)C(=O)c3ccc(S(=O)(=O)N(C)C4CCCCC4)cc3)sc2c1 | 24 | -5 | -5 | 96* | -4 | nt
Nc1ccc(C(=O)NN2C(=O)[C@H](Cl)C2c2ccc(Cl)cc2)cc1 (some centres not stated) | 99* | -9 | -11 | 81* | -5 | 27
COc1cc2c(cc1NC(=O)COC(=O)C(CCSC)NC(=O)c1ccccc1Cl)oc1ccccc12 (configuration not stated) | -98 | -16 | -20 | -27 | 62* | -67
COc1ccc(-c2cc(C(=O)Nc3cc(OC)cc(C(=O)Nc4cccc(C(F)(F)F)c4)c3)[nH]n2)cc1 | 8 | -13 | -13 | -10 | 72*! | 2
CCCCCCCCCCCCCCCC[N+](C)(C)CCl | 83 | 0 | 25 | -3 | 106* | 37
CN(C)C(=O)C[C@H]1CC[C@H]2[C@@H](COC[C@@H](O)CN2CC2CCOCC2)O1 | nt | nt | -1 | nt | -5 | 4
CN(C(=O)/C=C/c1ccc([N+](=O)[O-])s1)c1ccccc1 | 5 | -79 | 10 | 69* | ? | 3
Nc1nn(S(=O)(=O)c2ccccc2)cc1-c1ccc([N+](=O)[O-])cc1 | 18 | 0 | 2 | 12 | -23 | 83*
COCC(=O)Nc1ccc2c(c1)OC[C@@H](C)N(Cc1cccnc1)C[C@H](C)[C@H](OC)CN(C)C2=O | nt | nt | -9 | nt | nt | 1
CC(=O)C(C(C)=O)c1c(Cl)c(O)c(O)c2c(C(=O)c3ccccc3)coc12 | 89* | 8 | ? | 38 | nt | nt
CC(=O)c1ccc(-n2nnnc2SCC(=O)N2CCc3ccccc3C2)cc1 | 8 | 49* | nt | 0 | nt | nt
COc1ccccc1S(=O)(=O)N[C@@H]1CC[C@H](CCn2cc(C3CCCCC3)nn2)O[C@@H]1CO | nt | nt | -4 | nt | -13 | 3
CC(=O)N(C)C[C@H]1Oc2cc(C#CC(C)C)ccc2S(=O)(=O)N([C@H](C)CO)C[C@@H]1C | nt | nt | -10 | nt | nt | 1
